Source: PubChem BioAssay
Tau fibril FP = tau fibrillization inhibition (FP); AID 1468; 280,000 tested, 0.39% active; P10636; K18 P301L tau heparin fibrillization, Alexa594 FP, 6 h; Potency, µM (titrated, usually from 57.7 µM), inactives show top-dose activity, negative = inhibition, actives largely listed as inhibitors; note: potency is the fitted concentration of half-maximal effect; % is set by controls: 0 for no effect and ±100 for the full control effect; nearly all actives have a fitted effect of over 55% in size
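Human tau K18 […] P301L fragment, 15 uM unlabeled plus 0.24 uM Alexa 594-labeled tau (final), with compound and 20 uM heparin in 100 mM sodium acetate pH 7; 6 hr at 37 C, then Alexa 594 FP read.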
Tau fibril ThT = tau fibrillization inhibition (ThT binding); recombinant tau K18 P301L, heparin-induced fibrillization, ThT fluorescence; Potency, µM (series often up to 57.4 µM), without a hit: at the highest dose activity, negative = inhibition, actives largely listed as inhibitors; 270,000 tested, 2.1% active; note: potency is the fitted concentration of half-maximal effect; % is set by controls: 0 for no effect and ±100 for the full control effect; nearly all actives have a fitted effect of over 55% in size
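Fibril formation assay: tau K18 P301L at 15 uM with trace Alexa 594 label, heparin inducer 20 uM, pH 7 sodium acetate buffer, 37 C for 6 hr; endpoint ThT signal.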
Tau fluor counter = counter-screen for tau fibril formation inhibitors | tau K18 P301L Alexa594 fluorescence, heparin fibrillization | Potency, µM (top dose mostly 57.7 µM), inactives show at the highest dose activity change, negative = decrease | 280,000 tested, 0.93% active | AID 1463; note: potency is the fitted concentration of half-maximal effect; % is set by controls: 0 for no effect and ±100 for the full control effect; nearly all actives have a fitted effect of over 55% in size
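Human K18 P301L tau (15 uM unlabeled plus 0.24 uM Alexa 594-labeled, final) in 100 mM sodium acetate pH 7 was mixed with compound and 20 uM heparin and incubated 6 hr at 37 C.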
USP1-UAF1 inh = blocks the human USP1/UAF1 deubiquitinase complex. 390,000 tested, 0.23% active. Potency, µM (doses to about 57.1 µM), without a hit: top-dose activity change, negative = inhibition, usual class: inhibitors. AID 743255. recombinant USP1/UAF1, Ub-Rhodamine cleavage fluorescence; note: potency is the fitted concentration of half-maximal effect; % is set by controls: 0 for no effect and ±100 for the full control effect; nearly all actives have a fitted effect of over 60% in size
Target sequence (O94782 whole entry, looked up): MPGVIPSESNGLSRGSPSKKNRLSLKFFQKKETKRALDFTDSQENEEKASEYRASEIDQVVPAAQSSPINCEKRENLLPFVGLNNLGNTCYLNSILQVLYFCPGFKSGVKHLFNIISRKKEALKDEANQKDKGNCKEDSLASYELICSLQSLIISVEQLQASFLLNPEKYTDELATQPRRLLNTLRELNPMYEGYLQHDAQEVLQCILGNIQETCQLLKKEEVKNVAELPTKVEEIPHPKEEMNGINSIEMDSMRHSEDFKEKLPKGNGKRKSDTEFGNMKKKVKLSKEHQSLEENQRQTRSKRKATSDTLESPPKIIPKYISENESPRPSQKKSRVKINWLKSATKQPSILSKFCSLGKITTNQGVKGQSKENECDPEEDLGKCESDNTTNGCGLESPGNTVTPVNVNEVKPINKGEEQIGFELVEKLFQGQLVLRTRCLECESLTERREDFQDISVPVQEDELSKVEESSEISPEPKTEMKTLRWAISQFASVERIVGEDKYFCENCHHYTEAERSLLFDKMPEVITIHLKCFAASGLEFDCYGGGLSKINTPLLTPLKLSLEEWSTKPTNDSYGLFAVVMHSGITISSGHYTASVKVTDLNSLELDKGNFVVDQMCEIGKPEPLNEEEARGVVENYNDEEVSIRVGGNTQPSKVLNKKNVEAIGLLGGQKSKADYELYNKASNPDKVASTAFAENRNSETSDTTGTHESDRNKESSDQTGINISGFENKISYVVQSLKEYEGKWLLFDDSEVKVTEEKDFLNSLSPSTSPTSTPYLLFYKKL
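In this screen, compounds sit with the deubiquitinase complex (1nM) for 15 min at room temperature before Ub-Rho is added at 150nM final. Fluorescence rise is then followed for 6 reads every 60 seconds.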
Coupling enz = inhibits coupling enzyme system, counter-screen for aldolase hits. coupling enzyme system counterscreen, AmpLite Red fluorescence. activity change, negative = inhibition, % at 58.2 µM, hits read low. 290,000 tested, 0.67% active; in the data active = activity change below about -30%; note: % is set by controls: 0 for no effect and ±100 for the full control effect
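Counterscreen of the coupled detection system alone, without aldolase: glyceraldehyde-3-phosphate coupling enzymes plus AmpLite Red readout. Compounds at 57.5 uM final, 10 min RT preincubation, 20 min RT reaction, fluorescence 525/598 nm.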
Tau TEM fibril = Blocks tau fibril formation, electron microscopy. fibril grade (0 = clumped fibrils, 4 = only tiny pieces) (test concentration not listed). shares compounds with Tau fibril ThT. AID 1719. 45 tested, 70% active. recombinant tau K18 P301L fibrillization, TEM grading; active compounds read high;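 active = compounds whose electron micrographs showed tau fibrils broken into shorter filaments or fragments, graded high on fibril breakup; inconclusive = micrographs gave an unclear fibril picture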
tau sediment = inhibitors of human tau fibrillization, sedimentation test; recombinant tau K18 P301L (four-repeat tau fragment), sedimentation SDS-PAGE densitometry; inhibition, % at 100 µM; 110 tested, 50% active; AID 1720; shares compounds with Tau fibril ThT; in the data active = inhibition above about 40%; inconclusive = no clear call, values can overlap the other calls; inactive = below about 18%
The depositor's hits bear a star; ? = inconclusive; . = no result shown; [ ] = dose if it differs, or a comment. The list is not random: actives were taken first. Their share in the collection is about 2.3%. Unless noted, calls come from the whole dose curve; as a rule, active = well fitted curve in the direction sought with a large enough effect; inconclusive = small, poorly fitted or top-dose-only effect, or another doubt; inactive = no such curve, though single readings can be large; an effect the other way counts as inactive or inconclusive.

SMILES | Tau fibril FP | Tau fibril ThT | Tau fluor counter | USP1-UAF1 inh | Coupling enz | tau sediment | others
COc1ccc(NC(=O)Nc2cnccn2)c(OC)c1 | . | . | . | -20% | . | .
COCC1=C2c3ccccc3[C@@H]3CNC(=O)C3(C(=O)OC)C[C@@H]2n2c(=O)n(-c3ccccc3)c(=O)n2C1 (some centres not stated) | 2% | -4% | -2% | . | 1 | .
O=C(CN1c2ccccc2Sc2ccccc21)N/N=C/c1ccccc1 | 9% | -8% | ? | -9% | -4 | .
COc1cc2c(cc1NC(=O)C(C)Sc1ccc(NC(C)=O)cc1)oc1ccccc12 (configuration not stated) | ? | -1% | ? | -18% | -8 | .
O=C(O)CC1S/C(=N/N=C/c2ccc(-c3ccc(Cl)cc3[N+](=O)[O-])o2)NC1=O (configuration not stated) | 1.6µM* | 1µM* | ? | ? | -9 | 74* | Tau TEM fibril=3*
CC1CCN(C2=C(NS(=O)(=O)c3ccc(Br)cc3)C(=O)c3ccccc3C2=O)CC1 | . | . | . | -26% | -17 | .
COc1ccc2[nH]c(=O)c(CNc3cccc(C)c3)cc2c1 | 6% | -8% | -2% | -24% | -39* | 85* | Tau TEM fibril=4*
CC(/C=N/NC(=O)c1cccnc1)=C\c1ccccc1 | 6% | -7% | -11% | -18% | -1 | .
O=C1N=C(N2CCN(c3ccccc3)CC2)S/C1=C/c1cccs1 | 7% | ? | -19% | ? | 1 | .
CCOc1ccc(NC(=O)Cn2c(=O)n(Cc3ccccc3)c(=O)c3sc4ccccc4c32)cc1 | -18% | 8% | 2% | -3% | . | .
Brc1ccc(-c2cc3c(N4CCN(c5ccccc5)CC4)nccn3n2)cc1 | -1% | -13% | -18% | -14% | . | .
O=C(Cn1c(=O)c(CNc2ccccc2)cc2cc3c(cc21)OCCO3)Nc1ccccc1Cl | ? | 8.9µM* | ? | ? | . | 62* | Tau TEM fibril=0
CN(c1ccccc1)S(=O)(=O)c1nnc(NC(=O)C2CCCCC2)s1 | ? | 2.5µM* | ? | 0% | 2 | 80* | Tau TEM fibril=3*
Cc1ccc(C(=O)Nc2nc(=O)n(C(=O)CC(C)C)s2)cc1 | ? | ? | -12% | -6% | 3 | 12
N#Cc1cccc(NC(=O)c2ccc3c(c2)N(Cc2cccc(Cl)c2)C(=O)c2ccccc2S3(=O)=O)c1 | 13µM* | 16% | -22% | -16% | . | 4
Cc1[nH]c2ccccc2c1CCN(Cc1cccnc1)C(=S)Nc1cccc(F)c1 | ? | -11% | ? | -8% | 0 | .
Nc1c(-c2ccccc2)cc[nH]c1=O | . | . | . | . | . | 9
CCCn1c2ccccc2c2cnn(CC(=O)N(CCCOC)Cc3ccco3)c(=O)c21 | 8% | -7% | 1% | -14% | . | .
Cc1ccccc1Nc1nc(-c2sc(NC(=O)c3ccco3)nc2C)cs1 | 4% | ? | ? | -18% | -19 | .
COc1cc(/C=N/Nc2ccccc2[N+](=O)[O-])ccc1OC(=O)c1ccccc1F | 8% | ? | -16% | -18% | -2 | .
CN(/N=C/c1cc([N+](=O)[O-])ccc1O)c1ccccc1 | 1% | ? | -20% | -20% | 1 | .
CC(NC(=O)c1ccc2c(c1)CCN2S(=O)(=O)c1ccccc1)c1ccccc1 (configuration not stated) | -2% | -3% | -25% | -20% | . | .
COc1cccc2cc(-c3nc(-c4ccccc4F)no3)c(=O)oc12 | 7% | -4% | -5% | 5% | . | .
COc1cc(C2c3c(oc4ccc(F)cc4c3=O)C(=O)N2c2nc(C)c(C)s2)cc(OC)c1OC (configuration not stated) | -8% | -8% | -12% | -6% | . | .
COc1ccc(N2CCN(c3nc(=S)n(-c4ccccc4)c(C)c3C(C)=O)CC2)cc1 | ? | 28µM* | -24% | 13% | 3 | .
SMILES | Tau fibril FP | Tau fibril ThT | Tau fluor counter | USP1-UAF1 inh | Coupling enz | tau sediment | others
CC(=O)Nc1nc(C)c(-c2csc(Nc3cccc([N+](=O)[O-])c3)n2)s1 | ? | ? | ? | -1% | -8 | 13
COc1cc(OC)c(NS(=O)(=O)c2cc3c(cc2C)NC(=O)CO3)cc1Cl | 7% | 2% | -2% | -8% | . | .
O=C(CN1C(=O)S/C(=C\c2ccc(O)c([N+](=O)[O-])c2)C1=O)Nc1ccc(N2CCOCC2)cc1 | . | . | . | -11% | . | .
Cc1ccc(C2=C/C(=C/c3cccnc3)C(=O)O2)c(C)c1 | ? | ? | -11% | -15% | -35* | .
Oc1ccccc1CNc1cccc2cccnc12 | ? | 6.3µM* | 16µM*[quencher] | -2% | -22 | 61* | Tau TEM fibril=?
CN(C)c1ccc(N2C(=O)CSC2=S)cc1 | ? | 4.5µM* | ? | -12% | -7 | 11
Cc1cccc(CNc2nc(-c3ccc4c(c3)OCO4)nc3ccccc23)c1 | . | . | . | . | -5 | .
Cc1ccc(CN2CCN(/N=C/c3ccc(O)c(O)c3)CC2)cc1 | . | . | . | -20% | -4 | .
O=C(Nc1ccc(F)cc1Cl)C1CCN(c2ncnc3c2nc2n3CCCCC2)CC1 | -18% | ? | -25% | 1% | . | .
CCOC(=O)c1cc(S(=O)(=O)N2CCN(c3ccc(C)cc3C)CC2)[nH]n1 | -11% | -16% | -24% | -11% | . | .
CCCn1c2ccccc2c2cnn(CC(=O)N(C)c3ccc(F)cc3)c(=O)c21 | -2% | -11% | -5% | 8% | . | .
CC(=O)Nc1nonc1-c1nnc(SCC(=O)Nc2ccccc2)n1-c1ccccc1 | 0% | 0% | -11% | -18% | . | .
Cc1ccc(/C=C(\CCC(=O)O)c2nc3ccccc3s2)cc1[N+](=O)[O-] | 6% | ? | 11% | -12% | 1 | .
CCn1c(CSc2nccn2C)nc2cc(C(=O)O)ccc21 | ? | 4µM* | -5% | ? | -36* | 56* | Tau TEM fibril=3*
CN1C(=S)N(c2cccnc2)C(=O)/C1=C\c1ccc(N(C)C)cc1 | 2% | 4µM* | ? | -18% | -7 | .
CC(=O)Nc1nc(C)c(-c2csc(Nc3ccc(O)cc3)n2)s1 | -12% | 8.9µM* | 14µM*[quencher] | -17% | -8 | ? | Tau TEM fibril=0
Nc1scc2c(C(=O)NCc3ccccc3)nn(-c3ccccc3)c(=O)c12 | . | . | . | . | . | 54*
Cn1cc(Cl)c(C(=O)Nc2cccc(Cl)c2Cl)n1 | 3% | -10% | -4% | -1% | 0 | 8
COC(=O)c1nn(-c2ccc(OC)cc2)c(=O)c2c(N)sc(C)c12 | 3% | ? | -27% | -22% | -52* | 44* | Tau TEM fibril=?
